Three compounds from PubChem BioAssay can be followed below.

By AC50 is commonly meant the concentration giving half of the maximal activity seen. As usually defined, the IC50 is the concentration that inhibits the measured activity by half. In general, viability refers to a read-out of living cells in per cent, often relative to untreated cells.

Inconclusive results are not listed. Activity calls are given as the source filed them.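 How the source made its calls, unless noted: active means normalized viability below 100% at a tested concentration; inactive means the rest.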

Assay [1] in a line: growth inhibition of DIPG glioma cells, dose response, cell-based, SU-DIPG-XVII, MIPE5.0, CellTiter-Glo, qHTS (AID 1347060; cut-off not given, nearly all actives have AC50 up to about 26 µM;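 further: cells exposed to compound for 48 hours before viability readout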). To be noted: SU-DIPG-XVII viability, CellTiter-Glo ATP luminescence. On the technique in general: In ATP-based viability assays light output follows the ATP content of the culture.
Assay [2] is described as follows: growth inhibition of DIPG glioma cells, dose response, cell-based, JHH-DIPG-1, MIPE4.0, CellTiter-Glo, qHTS (AID 1347062; cut-off not given, nearly all actives have AC50 up to about 27 µM;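 further: cells exposed to compound for two days before readout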). To be noted: JHH-DIPG-1 viability, CellTiter-Glo ATP luminescence.
A short description of assay [3]: growth inhibition of DIPG glioma cells, dose response, cell-based, SU-DIPG-XIII, MIPE5.0, CellTiter-Glo, qHTS (AID 1347064; cut-off not given, nearly all actives have AC50 up to about 23 µM;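 further: cells exposed to compound for 48 hours before the viability read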). To be noted: SU-DIPG-XIII viability, CellTiter-Glo ATP luminescence.
Assay [4] can be described thus: viability loss in pontine glioma line – cell-based, SU-DIPG-XXV, MIPE5.0, CellTiter-Glo, qHTS, dose response (AID 1347065; cut-off not given, nearly all actives have AC50 up to about 26 µM;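 further: cells exposed to compound for 48 hours before ATP readout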). To be noted: CellTiter-Glo ATP luminescence.
A short description of assay [5]: SU-DIPG-VI glioma cell viability, MIPE4.0 library, CellTiter-Glo luminescence, qHTS (AID 1347066; cut-off not given, nearly all actives have AC50 up to about 30 µM;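 further: cells exposed to compound for 48 hours before readout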). The note with it: CellTiter-Glo ATP luminescence.
Assay [6] in a line: growth inhibition of DIPG glioma cells, dose response, cell-based, SU-DIPG-IV, MIPE4.0, CellTiter-Glo, qHTS (AID 1347063; cut-off not given, nearly all actives have AC50 up to about 30 µM;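 further: compound exposure lasted 48 hours before the viability readout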). The note with it: SU-DIPG-IV viability, CellTiter-Glo ATP luminescence.
Assay [7] can be described thus: JHH-DIPG-1 glioma cell viability, MIPE5.0 library, CellTiter-Glo luminescence, qHTS (AID 1347067; cut-off not given, nearly all actives have AC50 up to about 26 µM;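 further: cells exposed to compound for 48 hours before readout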). The note with it: JHH-DIPG-1 glioma viability, CellTiter-Glo ATP luminescence.
A short description of assay [8]: SU-DIPG-XXV glioma cell viability, MIPE5.0 library, qHTS (AID 1347068; cut-off not given, nearly all actives have IC50 up to about 30 µM;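 further: cells exposed to compound for 48 hours before viability readout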).
A short description of assay [9]: sensitizers of A549 cells to miR-34 induction, primary screen, imaging, A549 dox-inducible miR-34, nuclei and caspase counts (AID 1347080;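 active means compounds whose cell count with miR-34 switched on is under 0.7 times the count with it off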). To be noted: A549 miR-34 inducible, Hoechst nuclei count, 48 h.
The nature of assay [10]: modifiers of HSF1 nuclear foci, imaging, Selleck Cancer Library (AID 1347162; in the data active means plate-normalised HSF1 focus index below about 0.46). The note with it: human cells, at 10 µM; SSMD: measured here: HSF1 foci SSMD mean; cell count: measured here: cell number; plate-normalised HSF1 focus index: stronger effect = lower value.
Assay [11] can be described thus: survival rescue of mitochondrial mutant cells in low glucose, primary screen, MELAS cybrids, Rieske KO mouse fibroblasts, CellTiter-Glo (AID 1508586;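 active means mean z-score across replicates of 1.96 or higher in either the MELAS or the Rieske mutant cell line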;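 further: z relative to plate mean and SD of compound and empty wells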).
Assay [12] in a line: ovarian cancer cell viability with rucaparib, profiling panel, oncology-focused library, rucaparib conditional (AID 1508598). To be noted: patient-derived ovarian cancer cells, CellTiter-Glo viability, 144 h, stronger effect = lower value.

With `CC/C(=C(/c1ccc(O)cc1)c1ccc(OCCNC)cc1)c1ccccc1`, the half-maximal activity concentration (AC50) was 2.63 µM (active) in [1]; 23.5 µM (active) in assay [2]; 9.34 µM (active) in assay [3]; 3.32 µM (active) in [4]; 26.4 µM (active) in assay [5].
As for `CC(C)CC(=O)Nc1n[nH]c2c1CN(C(=O)C1CCN(C)CC1)C2(C)C`, the half-maximal activity concentration (AC50) in assay [1] is 6.61 µM (active); in [2] it was 1.05 µM (active); in assay [6], 2.35 µM (active); in [4] it was 10.5 µM (active); in assay [7], 4.17 µM (active). Further, in assay [8], the 50% inhibitory concentration (IC50) was 10.5 µM (active). Further, the fold change was 1.09 (inactive) in assay [9] (stronger effect = lower value, cell number ratio, induced over uninduced) and 0.942 in assay [9] (measured here: relative caspase fold change +Dox/-Dox). Further, the cell count came to 1320 in assay [9] (measured here: total cells with miR-34 induction, stronger effect = lower value); 1210 in [9] (measured here: total cells without miR-34 induction); 7270 in assay [10]. For the same compound, the SSMD in assay [10] was -5.41. The plate-normalised HSF1 focus index in assay [10] is 0.661 (inactive). In addition, the z-score in [11] (MELAS cybrid survival, CellTiter-Glo 48 h, stronger effect = higher value) is 2.08 (active); in [11] (Rieske KO mouse fibroblast survival, CellTiter-Glo 72 h) it was -0.842. The viability in [12] (at 0.000305 µM, OCI-C5x cells, with rucaparib 10 µM, 100% = cells with rucaparib alone) is 123% (inactive); in assay [12] (at 0.000305 µM, OCI-C5x cells, without rucaparib) it was 128% (inactive); in assay [12] (at 0.000305 µM, OCI-P5x cells, with rucaparib 20 µM, 100% = cells with rucaparib alone) it was 101% (inactive); in [12] (at 0.000305 µM, OCI-P5x cells, without rucaparib), 115% (inactive); in assay [12] (at 0.00122 µM, OCI-C5x cells, with rucaparib 10 µM, 100% = cells with rucaparib alone) it was 108% (inactive); in [12] (at 0.00122 µM, OCI-C5x cells, without rucaparib), 125% (inactive). Moreover, the viability was 101% (inactive) in [12] (at 0.00122 µM, OCI-P5x cells, with rucaparib 20 µM, 100% = cells with rucaparib alone); 118% (inactive) in assay [12] (at 0.00122 µM, OCI-P5x cells, without rucaparib); 120% (inactive) in assay [12] (at 0.00488 µM, OCI-C5x cells, with rucaparib 10 µM, 100% = cells with rucaparib alone); 128% (inactive) in assay [12] (at 0.00488 µM, OCI-C5x cells, without rucaparib); 95.7% (active) in assay [12] (at 0.00488 µM, OCI-P5x cells, with rucaparib 20 µM, 100% = cells with rucaparib alone); 112% (inactive) in assay [12] (at 0.00488 µM, OCI-P5x cells, without rucaparib). Moreover, the viability in assay [12] (at 0.0195 µM, OCI-C5x cells, with rucaparib 10 µM, 100% = cells with rucaparib alone) was 120% (inactive); in [12] (at 0.0195 µM, OCI-C5x cells, without rucaparib), 130% (inactive); in assay [12] (at 0.0195 µM, OCI-P5x cells, with rucaparib 20 µM, 100% = cells with rucaparib alone), 75.5% (active); in assay [12] (at 0.0195 µM, OCI-P5x cells, without rucaparib), 92.9% (active); in assay [12] (at 0.0781 µM, OCI-C5x cells, with rucaparib 10 µM, 100% = cells with rucaparib alone), 112% (inactive); in assay [12] (at 0.0781 µM, OCI-C5x cells, without rucaparib) it was 134% (inactive). In addition, the viability is 107% (inactive) in assay [12] (at 0.0781 µM, OCI-P5x cells, with rucaparib 20 µM, 100% = cells with rucaparib alone); 122% (inactive) in assay [12] (at 0.0781 µM, OCI-P5x cells, without rucaparib); 109% (inactive) in assay [12] (at 0.313 µM, OCI-C5x cells, with rucaparib 10 µM, 100% = cells with rucaparib alone); 118% (inactive) in assay [12] (at 0.313 µM, OCI-C5x cells, without rucaparib); 99.5% (active) in [12] (at 0.313 µM, OCI-P5x cells, with rucaparib 20 µM, 100% = cells with rucaparib alone); 96% (active) in assay [12] (at 0.313 µM, OCI-P5x cells, without rucaparib). The viability in assay [12] (at 1.25 µM, OCI-C5x cells, with rucaparib 10 µM, 100% = cells with rucaparib alone) was 109% (inactive); in assay [12] (at 1.25 µM, OCI-C5x cells, without rucaparib), 113% (inactive); in assay [12] (at 1.25 µM, OCI-P5x cells, with rucaparib 20 µM, 100% = cells with rucaparib alone), 75.7% (active); in assay [12] (at 1.25 µM, OCI-P5x cells, without rucaparib) it was 69% (active); in assay [12] (at 5 µM, OCI-C5x cells, with rucaparib 10 µM, 100% = cells with rucaparib alone), 45.8% (active); in assay [12] (at 5 µM, OCI-C5x cells, without rucaparib), 69.4% (active). The viability in [12] (at 5 µM, OCI-P5x cells, with rucaparib 20 µM, 100% = cells with rucaparib alone) is 25.6% (active); in [12] (at 5 µM, OCI-P5x cells, without rucaparib), 6.68% (active).
Turning to `NC(=O)N1CCC(CC(=O)N2CCC([C@H]3c4ncc(Br)cc4CCc4cc(Cl)cc(Br)c43)CC2)CC1`, the AC50 in assay [1] is 18.6 µM (active); in [2], 23.5 µM (active); in [6] it was 18.7 µM (active); in assay [4], 16.6 µM (active); in assay [5] it was 16.6 µM (active); in [7] it was 23.5 µM (active).
